# Data: a collection of fitness landscapes (doi:10.1126/science.1257360)
# Over roughly 140,000 sequences, “enrichment ratio after two sorts for PhoP signalling” has its median near 0; the highest 2% begin near 11. The list comes from a sample in which the highest values are over-represented; it also holds similar and randomly drawn sequences.
# B1: PhoQ; a variant is named by its letters at X, in order, P23837 (parent)
# chain: MKKLLRLFFPLSLRVRFLLATAAVVLVLSLAYGMVALIGYSVSFDKTTFRLLRGESNLFYTLAKWENNKLHVELPENIDKQSPTMTLIYDENGQLLWAQRDVPWLMKMIQPDWLKSNGFHEIEADVNDTSLLLSGDHSIQQQLQEVREDDDDAEMTHSVAVNVYPATSRMPKLTIVVVDTIPVELKSSYMVWSWFIYVLSANLLLVIPLLWVAAWWSLRPIEALAKEVRELEEHNRELLNPATTRELTSLVRNLNRLLKSERERYDKYRTTLTDLTHSLKTPLXXLQXXLRSLRSEKMSVSDAEPVMLEQISRISQQIGYYLHRASMRGGTLLSRELHPVAPLLDNLTSALNKVYQRKGVNISLDISPEISFVGEQNDFVEVMGNVLDNACKYCLEFVEISARQTDEHLYIVVEDDGPGIPLSKREVIFDRGQRVDTLRPGQGVGLAVAREITEQYEGKIVAGESMLGGARMEVIFGRQHSAPKDE
# Variants of: B1
# Assay: enrichment ratio after two sorts for PhoP signalling (ratio (wild type AVST 3.29)); higher = more functional
# Settings: with PhoP (E. coli)
row,Variant,enrichment ratio
1,HPRS,≤ 0.25
2,SFMM,0.454
3,EPTF,≤ 0.25
4,ATNR,≤ 0.25
5,FVFQ,≤ 0.25
6,DMFY,≤ 0.25
7,NDFH,≤ 0.25
8,YEAF,≤ 0.25
9,WSCA,≤ 0.25
10,APMM,≤ 0.25
11,AYMM,≤ 0.25
12,ASMM,41.3
13,ADMM,≤ 0.25
14,AAPM,4.08
15,AKMM,30.4
16,ARMM,5.29
17,AIMM,35.5
18,AAMM,13
19,VRMM,≤ 0.25
20,AHMM,≤ 0.25
21,IEAL,≤ 0.25
22,NQSL,≤ 0.25
23,PQWK,≤ 0.25
24,SKWQ,≤ 0.25

row,Variant,enrichment ratio
1,KSSH,≤ 0.25
2,SPSH,≤ 0.25
3,PVME,≤ 0.25
4,TSKH,≤ 0.25
5,TSSH,11.3
6,TVCI,0.444
7,KCME,≤ 0.25
8,TVHE,≤ 0.25
9,TVSH,15.9
10,HCSH,≤ 0.25
11,TVME,11.7
12,TVCE,13.5
13,HTVK,≤ 0.25
14,KMRS,≤ 0.25
15,IPKF,≤ 0.25
16,AQWL,≤ 0.25
17,PAAR,≤ 0.25
18,LETM,≤ 0.25
19,RMVY,≤ 0.25
20,NVCS,≤ 0.25
21,SPCA,≤ 0.25
22,PVCS,≤ 0.25
23,TVCA,14.5
24,TVCS,11.4

row,Variant,enrichment ratio
1,PVCA,≤ 0.25
2,PKSQ,≤ 0.25
3,RQKT,≤ 0.25
4,IWNV,≤ 0.25
5,LQKK,≤ 0.25
6,LFFM,≤ 0.25
7,ITFY,≤ 0.25
8,WWLL,≤ 0.25
9,SNIF,≤ 0.25
10,SNAI,22
11,SQCS,14.7
12,SNCS,19.6
13,WQCS,≤ 0.25
14,IQCS,≤ 0.25
15,SFAI,≤ 0.25
16,SNNW,1.31
17,LNAI,≤ 0.25
18,GFWW,1.03
19,LGGY,≤ 0.25
20,ESVH,≤ 0.25
21,PMVM,≤ 0.25
22,LSTF,≤ 0.25
23,GMTV,0.937
24,KCTF,≤ 0.25

row,Variant,enrichment ratio
1,TCTF,12.4
2,TCTV,12.6
3,KCTV,≤ 0.25
4,LQSN,≤ 0.25
5,PMKC,≤ 0.25
6,AKDL,≤ 0.25
7,NKTC,≤ 0.25
8,MEFC,12.8
9,METC,45.8
10,MESC,10.2
11,MFTC,≤ 0.25
12,MKFC,≤ 0.25
13,MEFA,≤ 0.25
14,LQYS,≤ 0.25
15,KENY,≤ 0.25
16,IMSK,≤ 0.25
17,EIPN,≤ 0.25
18,QESG,6.03
19,MRSG,≤ 0.25
20,SRSG,≤ 0.25
21,TESG,24.9
22,MESN,7.39
23,NESG,≤ 0.25
24,QESN,5.1

row,Variant,enrichment ratio
1,TESN,20.2
2,PLSG,≤ 0.25
3,SLSG,11.8
4,PESG,≤ 0.25
5,MESG,15.7
6,GKLS,≤ 0.25
7,SVRW,≤ 0.25
8,RDAA,≤ 0.25
9,KNCK,≤ 0.25
10,VGMN,≤ 0.25
11,HWYH,≤ 0.25
12,IYMC,≤ 0.25
13,EKVI,≤ 0.25
14,HFDW,≤ 0.25
15,HAFN,≤ 0.25
16,EAES,≤ 0.25
17,FCSG,≤ 0.25
18,AESG,25.4
19,AKSG,5.13
20,SESG,28.9
21,KYSG,≤ 0.25
22,SCSG,20.2
23,STSG,8.56
24,SQSG,6.12

row,Variant,enrichment ratio
1,AESN,11
2,LITF,≤ 0.25
3,ATGN,3.43
4,SNVC,11.5
5,GGVC,≤ 0.25
6,SNWR,≤ 0.25
7,SNVG,3.21
8,HEMI,12.7
9,HEMR,≤ 0.25
10,SNCH,7.35
11,TGVC,16.8
12,SNMH,11.9
13,PGVC,≤ 0.25
14,HEMV,≤ 0.25
15,SLVC,≤ 0.25
16,ANPD,≤ 0.25
17,TGHW,≤ 0.25
18,KVMG,≤ 0.25
19,IFMF,≤ 0.25
20,WNFI,≤ 0.25
21,ILYP,≤ 0.25
22,PDCM,≤ 0.25
23,SNHE,≤ 0.25
24,SNFE,≤ 0.25

row,Variant,enrichment ratio
1,SNMG,12.5
2,SNMD,1.49
3,SNMA,7.05
4,SNLW,7.18
5,SNMW,3.59
6,GNVC,11.6
7,SNME,14.4
8,SNMS,12
9,GIVC,4.3
10,GNVG,2.06
11,YALF,3.8
12,PCNL,≤ 0.25
13,QLCD,≤ 0.25
14,TKMD,0.263
15,FIAQ,≤ 0.25
16,FTMY,4.04
17,RWMS,≤ 0.25
18,GIMF,6.62
19,WQCV,≤ 0.25
20,SLMF,2.69
21,SNCV,14.2
22,HEPH,≤ 0.25
23,GNMF,15.2
24,SQCV,6.68

row,Variant,enrichment ratio
1,HEMF,≤ 0.25
2,HEPN,18.8
3,GYMF,≤ 0.25
4,SNMF,19.4
5,HEVN,≤ 0.25
6,EGYW,≤ 0.25
7,FYIV,≤ 0.25
8,VIWQ,≤ 0.25
9,NEFL,≤ 0.25
10,HMPY,≤ 0.25
11,RMDS,≤ 0.25
12,WDAC,≤ 0.25
13,ILVT,≤ 0.25
14,GQDA,≤ 0.25
15,SNVA,6.33
16,SNYV,0.433
17,SNMV,18.5
18,SNLT,7.56
19,SNMR,1.49
20,SNIV,9.73
21,SRLI,6.88
22,SNMI,19.8
23,SNLA,6.53
24,SNLI,11.3

row,Variant,enrichment ratio
1,SNLS,11.5
2,TPLI,≤ 0.25
3,PWPK,≤ 0.25
4,GTKI,≤ 0.25
5,MYMW,≤ 0.25
6,HSYK,≤ 0.25
7,GPQG,≤ 0.25
8,KMHW,≤ 0.25
9,GDTD,≤ 0.25
10,DSIT,≤ 0.25
11,NPMD,≤ 0.25
12,WFPK,≤ 0.25
13,QDRV,≤ 0.25
14,DPTF,≤ 0.25
15,PMYV,≤ 0.25
16,VTLQ,11.3
17,FTLQ,6.79
18,VYLQ,≤ 0.25
19,VFLQ,≤ 0.25
20,TTLQ,10.7
21,GYLQ,≤ 0.25
22,YTLQ,12.8
23,GTLQ,15.2
24,QPLQ,≤ 0.25

row,Variant,enrichment ratio
1,SQPR,≤ 0.25
2,IAGV,≤ 0.25
3,HKDW,≤ 0.25
4,GERY,≤ 0.25
5,SAVR,≤ 0.25
6,MMAP,≤ 0.25
7,RAVP,≤ 0.25
8,WSVY,≤ 0.25
9,STPW,≤ 0.25
10,NING,≤ 0.25
11,SING,13.7
12,RING,≤ 0.25
13,KYMG,≤ 0.25
14,SLTG,12.5
15,PLTG,≤ 0.25
16,TING,13.9
17,SIMG,13.2
18,WLTG,≤ 0.25
19,SLNG,0.339
20,KYNG,≤ 0.25
21,SIGG,6.86
22,DHDM,≤ 0.25
23,DCPT,≤ 0.25
24,ELTP,≤ 0.25

row,Variant,enrichment ratio
1,IKSW,≤ 0.25
2,GMDV,≤ 0.25
3,TNRI,≤ 0.25
4,SCYN,≤ 0.25
5,YRVE,≤ 0.25
6,SSTG,12.4
7,SITG,16.2
8,SQTG,9.26
9,SFTG,5.29
10,KYTG,≤ 0.25
11,STTG,7.62
12,LIWW,≤ 0.25
13,TSIP,≤ 0.25
14,IDFC,≤ 0.25
15,QELP,≤ 0.25
16,RGAS,≤ 0.25
17,ADAS,≤ 0.25
18,NGAS,0.365
19,CSAS,36.6
20,KSAS,≤ 0.25
21,TGAS,14
22,CSAT,≤ 0.25
23,KDAS,≤ 0.25
24,TDAS,11.6

row,Variant,enrichment ratio
1,PRQF,≤ 0.25
2,AFYG,≤ 0.25
3,EQHW,≤ 0.25
4,ESQM,≤ 0.25
5,WSTG,≤ 0.25
6,PICR,≤ 0.25
7,TESQ,22.8
8,QESQ,≤ 0.25
9,QESI,7.8
10,MMSI,8.62
11,MCSI,12.5
12,MESI,12.5
13,QESA,≤ 0.25
14,MCSK,≤ 0.25
15,NESQ,≤ 0.25
16,NESA,≤ 0.25
17,MQSI,≤ 0.25
18,TESA,11.7
19,HEMY,≤ 0.25
20,TSHA,3
21,IPQD,≤ 0.25
22,HTSR,≤ 0.25
23,FRDI,≤ 0.25
24,TEQS,7.71

row,Variant,enrichment ratio
1,GWCG,≤ 0.25
2,TLDG,≤ 0.25
3,PGHR,≤ 0.25
4,TESR,6.55
5,TESK,6.64
6,TESI,13.5
7,QGNK,≤ 0.25
8,RDYI,≤ 0.25
9,QMSV,10.5
10,TTGN,21.9
11,QGGN,14.7
12,QPGN,≤ 0.25
13,TSGN,14.9
14,FFGN,≤ 0.25
15,KSGN,≤ 0.25
16,LTGN,≤ 0.25
17,YTGN,≤ 0.25
18,KCGN,≤ 0.25
19,TGGN,13.9
20,NSGN,≤ 0.25
21,THGN,≤ 0.25
